Reference: ChEMBL document CHEMBL3988442, “University of Dundee, Small-Polar-MMV Screening Library” (2021)
Among all 48,000 compounds or so, about 13,000 (27%) showed an effect of 50% or more. The list shows a part of the results.

The compounds below were run on Wolbachia pipientis (assay: Anti-Wolbachia Cell-Based Screen). Details: 5 µM.
Assay type: functional
Parameters: scale not given: in the data most compounds retested in dose-response had high values

Compound	Percent Effect
Cc1ccnc(CC(C)N(C)c2cc(C3CCNCC3)nc(C)n2)c1 (configuration not stated)	6.994%
O=c1cc(N2CCCCC2)cnn1CC(O)C(F)(F)F (configuration not stated)	110.9%
CCS(=O)(=O)N1CCC2(CCN(Cc3nccs3)CC2)CC1.O=C(O)C(F)(F)F	12.02%
CCOc1ccc(CN2CCN(C(=O)c3cc(C4CC4)[nH]n3)CC2)cc1	100.1%
Cc1cccc(CN2C[C@@H]3CN(C4CCOCC4)C[C@@H]3C2=O)c1.O=C(O)C(F)(F)F	2.907%
Cc1cccc(NS(=O)(=O)c2ccc(C#N)nc2)c1C#N	-1.647%
CC(O)C1CCN(Cc2cnc3c(-c4ccccc4)cnn3c2)CC1 (configuration not stated)	2.9%
O=C(NCCNc1cc(N2CCCC2)ncn1)c1cnccn1	10.51%
Cc1ccc(NC(=O)CNc2ccn(CC(N)=O)n2)c(Cl)c1	2.31%
COc1ccc(C(=O)N2CC(=O)N(CC3CC3)CC(O)C2)cc1 (configuration not stated)	115.7%
Cc1csc(CNc2cccc(OCCN3CCCC3)c2)n1	-3.385%
c1cc(-c2cnccn2)cc(-c2ccn(CCCN3CCCCC3)n2)c1	-2.928%
CCc1nc(C2CCCN(C(=O)c3c[nH]c(C(C)C)n3)C2)no1 (configuration not stated)	7.02%
CN(c1ccncn1)C1CC2(CCN(C(=O)CCc3cccs3)C2)C1 (configuration not stated)	-6.442%
CCN(C)Cc1n[nH]c(=O)n1-c1cc(F)ccc1C	106.9%
CNc1nc(CNC(=O)Nc2ccccc2OC(C)C)cs1	-5.433%
CCn1cnnc1C1CCN(C(=O)c2ccc(Cl)cc2OC)CC1	99.28%
Cc1n[nH]c(=O)c2c(NC(=O)CN3CCCC(C(F)(F)F)C3)oc(C)c12 (configuration not stated)	17.73%
O=C(Cn1cnc2cc3c(cc21)OCCCO3)NCCc1ccccc1	66.67%
COCC1CN(C(=O)COc2ccc(C)cc2)Cc2cn(C)nc21.O=C(O)C(F)(F)F (configuration not stated)	-4.21%
Cc1ncc(C(=O)NCCNC(=O)c2ccccc2)s1	117.1%
CNc1nc(C(=O)N2CCN(c3cc(C)nc(C)c3)CC2)cs1	104.9%
CC[C@H](C)[C@H](N)C(=O)N1CC(=O)c2sc(NCc3ccccc3)nc2C1	97.62%
CSc1ccc(NCC(=O)Nc2c(C)nn(C)c2C)cc1F	-13.07%

Compound	Percent Effect
CN1CC(c2ccccc2)C2(CCN(C(=O)c3cccn3C)CC2)C1=O (configuration not stated)	-2.229%
Cc1cn[nH]c1C1COCCN1C(=O)c1ccc2c(c1)CCCC2 (configuration not stated)	108.4%
Cc1n[nH]c(C)c1C1COCCN1C(=O)Cc1cccc(F)c1 (configuration not stated)	-5.544%
CNS(=O)(=O)c1ccc(CNC(=O)c2cc(-c3ccccn3)no2)cc1	-10.88%
O=C(c1ccoc1)N1CCC(NCc2cccnc2)CC1	-13.71%
CCOCC1CN(S(=O)(=O)Cc2ccccc2)Cc2nccn2C1 (configuration not stated)	112.8%
O=C(O)CC(O)(CC(=O)O)C(=O)O.c1ccc([C@@H]2CN(Cc3cccnc3)C[C@H]2c2cc[nH]n2)cc1	104%
CCC(=O)N1C[C@@H]2CCN(c3cnccn3)C[C@@H]2C1.O=C(O)C(F)(F)F	109.3%
Cc1nnc(N2CCCC(C(=O)c3cccc(Cl)c3)C2)o1 (configuration not stated)	-20.06%
CCn1cnnc1CNC(=O)N1CCOC(c2ccccc2Cl)C1 (configuration not stated)	-10.89%
CCCC(=O)N1CCCC(c2ccccn2)C1 (configuration not stated)	152.5%
CC(=O)c1ccc(Cl)c(Cl)c1OCC(=O)NC(N)=O	29.22%
O=C(NCCN1CCC(c2cccs2)CC1)Nc1cccs1	-15.35%
Cc1ccc(CN2CCC3(CC2)NC(=O)CC3c2ccccc2)s1.O=C(O)C(F)(F)F (configuration not stated)	95.7%
Cc1ccc(CN2CCc3ncnc(-c4ccncc4)c3CC2)o1.O=C(O)C(F)(F)F.O=C(O)C(F)(F)F	96.83%
CN(C)C(=O)CN1CCC(c2cccc(Cc3ccc(F)cc3)n2)CC1	83.25%
COc1ccc(C(C)N2CCC(C(=O)NC3CC3)CC2)cc1Cl (configuration not stated)	5.354%
Cc1cc(=O)[nH]c(-c2cccc(CN3CCCN4CCCC4C3)c2)n1 (configuration not stated)	-8.166%
O=C(O)C(F)(F)F.O=C1NC2(CCN(CC3CC3)CC2)CC1c1ccccc1 (configuration not stated)	-3.708%
COc1ccc(C(=O)N(c2ccc(OC)c(F)c2)C(C)C)cn1	3.547%
CC(C)c1n[nH]c(C(=O)Nc2ccccn2)c1Br	113.3%
O=C(O)C(F)(F)F.O=C(c1cocn1)N1C[C@@H]2CN(Cc3ccco3)CCO[C@@H]2C1	-2.402%
COc1cccn(Cc2nnc(-c3cccc(F)c3)o2)c1=O	-11.98%
Cc1nn(C)c(N(C)C)c1CNCc1ccc(OCC(N)=O)cc1.Cl	3.035%

Compound	Percent Effect
CC[C@@]1(O)CCN(C(=O)c2ccc(CN3CCCCCC3)cc2)C[C@H]1O	-35.93%
CN1CCN(CC2(O)CCCN(C(=O)Cc3cccc(O)c3)CC2)CC1 (configuration not stated)	188.6%
CCN(CCNC(=O)c1ccccc1Br)C1CC1	-1.027%
Cc1cnc(CN(C)C2CCN(CC(=O)Nc3c(C)n[nH]c3C)C2)o1 (configuration not stated)	-8.354%
O=C(O)C(F)(F)F.O=C(O)C(F)(F)F.c1cncc(COCc2nnc3n2CCN(Cc2ccsc2)C3)c1	-0.7002%
O=C(O)C(F)(F)F.O=C(c1cnccn1)N1C[C@@H]2CCN(c3cccnc3)C[C@@H]2C1	-9.697%
O=C(c1ccc[nH]1)N1Cc2nccn2CC(COc2cccnc2)C1 (configuration not stated)	86.9%
COC(=O)CNC(=O)N1CCC2(CC1)CC(c1ccccc1)CN(C)C2 (configuration not stated)	-8.809%
CN1CCN(C(CNC(=O)CCn2cccn2)c2cccs2)CC1 (configuration not stated)	11.34%
c1cc(-c2nnc(C3(c4ccc5c(c4)OCO5)CCOCC3)o2)ccn1	-12.56%
Cn1cnnc1Sc1ccc(NC(=O)C2CC2)cc1Cl	-0.08341%
CNc1ncc(C(=O)N2CCC(c3ccccc3C(=O)O)C2)cn1 (configuration not stated)	4.233%
CN(C)C(=O)CN1CCc2ncnc(N(C)C)c2CC1.O=C(O)C(F)(F)F	89.81%
CNC(=O)C(NC(=O)c1nccn2ccnc12)c1ccc(F)c(F)c1 (configuration not stated)	7.625%
COc1cccc(CN2CCC3(CCN(c4ncc(C)cn4)C3)C2=O)c1 (configuration not stated)	-10.16%
CC(C)n1ccnc1CNC(=O)c1cccc(CCC(C)(C)O)c1	1.765%
OC(CN1CCC(c2ccn[nH]2)CC1)c1cccc(C(F)(F)F)c1 (configuration not stated)	117.8%
Cc1nn(C)c(N(C)C)c1CNCc1ccnn1C	-14.99%
COc1ccc(OCc2cc(C(=O)N3CCOCC3)n[nH]2)c(Cl)c1	-1.083%
CCC(=O)N1CCc2[nH]cnc2C12CCN(CC1CCOC1)CC2 (configuration not stated)	-0.5236%
COCc1nc(CNC2CSCCSC2)no1	8.788%
CCc1cc(N[C@@H](CO)C(N)=O)n2nc(C)c(C)c2n1	2.16%
Cc1ccc(NCCCNC(=O)C2CC3(CCNCC3)CN2C)nc1 (configuration not stated)	-3.217%
COc1ccccc1CC(=O)NCCCN1CCCC1C(=O)N(C)C (configuration not stated)	-7.215%
